From PubChem BioAssay (Tox21)
Inconclusive results are not listed. Calls of active or inactive are those of the source. Unless noted, calls follow the shape of the full dose curve.

Key:
[1] = qHTS assay to identify small molecule agonists of the sonic hedgehog signaling (Shh) pathway (AID 1259368);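 also: NIH/3T3-derived 3T3Gli1-Luc cells carrying a stable Gli1-driven firefly luciferase reporter; series mostly up to about 92 µM; nearly all actives have a fitted effect of over 15% in size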
Summary of the method: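 Hedgehog pathway agonism scored by increased firefly luciferase luminescence in 3T3Gli1-Luc cells treated 24 hr at 37 C; detection used a 30 min room-temperature reagent incubation.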

[2] = qHTS assay to identify small molecule antagonists of the sonic hedgehog signaling (Shh) pathway (AID 1259369); also: nearly all actives have a fitted effect of over 45% in size
Summary of the method: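 NIH/3T3 stable Gli1-Luc clone, 2,000 cells/well, 4hr settle; cpd + conditioned medium 24hr; Luc reagent 30min RT; luminescence.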

[3] = target: Estrogen receptor beta (Homo sapiens) (UniProt Q92731); assay: qHTS assay to identify small molecule agonists of the estrogen receptor beta (ER-beta) signaling pathway (AID 1259377; active = well fitted activation curve with a large enough effect in the signal ratio in the repeat runs, not every such curve was filed as active; the % refers to the signal ratio)
Summary of the method: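 qHTS in ER-beta-UAS-bla HEK293T cells: 6 hr settling, then 16 hr compound at 37C, then LiveBLAzer substrate 2 h at RT before fluorescence reading.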

[4] = qHTS assay to identify small molecule agonists of the androgen receptor (AR) signaling pathway in the presence of an antagonist - cell viability counter screen (AID 1259379; active = well fitted curve in the direction sought with a large enough effect in the repeat runs; an effect the other way counts as inactive or inconclusive;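 also: MDA-kb2 human breast cancer cells carrying an MMTV luciferase reporter; series mostly up to about 92 µM; nearly all actives have a fitted effect of over 25% in size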)
Summary of the method: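 MDA-kb2 viability measured by CellTiter-Fluor fluorescence in the same wells as the luciferase signal; nilutamide 3.0uM final; 15-point compound titration; 16 hr at 37C.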

[5] = qHTS assay to identify small molecule agonists of the estrogen receptor beta (ER-beta) signaling pathway - cell viability counter screen (AID 1259380; active = well fitted curve in the direction sought with a large enough effect in the repeat runs; an effect the other way counts as inactive or inconclusive; also: nearly all actives have a fitted effect of over 30% in size)
Summary of the method: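 Measured: luminescence from CellTiter-Glo after 30 min at room temperature, added to wells already read for the LiveBLAzer FRET reporter (2 hr substrate); ER-beta-UAS-bla HEK293T cells had 16 hr compound treatment at 37C, 5% CO2.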

[6] = qHTS assay to identify small molecule antagonists of the estrogen receptor beta (ER-beta) signaling pathway - cell viability counter screen (AID 1259382; active = well fitted curve in the direction sought with a large enough effect in the repeat runs; an effect the other way counts as inactive or inconclusive; also: series mostly up to about 92 µM; nearly all actives have a fitted effect of over 55% in size)
Summary of the method: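 Readout: luminescence, CellTiter-Glo, same wells as bla assay. System: ER-beta-UAS-bla GripTite HEK293T, 2% charcoal-stripped FBS. Exposure: compounds plus 1nM 17-beta-estradiol, 16 hr, 37C.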

[7] = target: Estrogen receptor (Homo sapiens) (UniProt P03372); assay: qHTS assay to identify small molecule agonists of the estrogen receptor alpha (ER-alpha) signaling pathway in the presence of an antagonist (AID 1259383); also: top concentration of the series differs between compounds; nearly all actives have a fitted effect of over 15% in size
Summary of the method: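 Quantitative HTS confirmation: compounds titrated at 15 concentrations onto estrogen-deprived VM7Luc4E2 cells carrying a four-ERE luciferase construct, with ICI-182,780 present at 10.0nM final. Signal is luminescence after 22hr exposure.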

[8] = qHTS assay to identify small molecule agonists or antagonists of the thyroid stimulating hormone receptor (TSHR) signaling pathway - wild type cell line counter screen (AID 1259384)
Summary of the method: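 Wild-type Hek293 cells, 800/well, 18 h at 37C, then compound with Ro20-1724 for 30 min RT. cAMP by HTRF (cAMP-d2/anti-cAMP cryptate), 1 h RT, fluorescence read. 15 concentrations, triplicates.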

[9] = target: Thyrotropin receptor (Homo sapiens) (UniProt P16473); assay: qHTS assay to identify small molecule antagonists of the thyroid stimulating hormone receptor (TSHR) signaling pathway (AID 1259385); also: nearly all actives have a fitted effect of over 20% in size
Summary of the method: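 TSHR-HEK293 cells (800/well) plated 18 h, then compounds with Ro20-1724 and TSH at 1.5 ng/mL final, 30 min at room temperature. cAMP quantified by HTRF (cAMP-d2/anti-cAMP-cryptate, 1 h); 15 concentrations in triplicate.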

[10] = qHTS assay to identify small molecule agonists of the estrogen receptor alpha (ER-alpha) signaling pathway in the presence of an antagonist - cell viability counter screen (AID 1259386; active = well fitted curve in the direction sought with a large enough effect in the repeat runs; an effect the other way counts as inactive or inconclusive;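 also: series mostly up to about 92 µM; cells exposed to compounds for 22 h at 37 °C before the viability read; nearly all actives have a fitted effect of over 30% in size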)
Summary of the method: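 The test measures whether compounds kill ER-alpha reporter cells (VM7Luc4E2) under antagonist co-treatment (ICI-182,780, 10.0nM). Fluorescence from CellTiter-Fluor is read after a 22hr exposure.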

[11] = target: Progesterone receptor (Homo sapiens) (UniProt P06401); assay: qHTS assay to identify small molecule agonists of the progesterone receptor (PR) signaling pathway (AID 1346784); also: nearly all actives have a fitted effect of over 30% in size
Summary of the method: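 Fluorescence from LiveBLAzer B/G FRET substrate cleavage (2 hr, RT) reported PR activation in PR-UAS-bla HEK 293T cells treated 16 hr at 37C/5% CO2 with compounds; medium contained 2% charcoal-stripped FBS.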

[12] = target: Progesterone receptor (Homo sapiens) (UniProt P06401); assay: qHTS assay to identify small molecule antagonists of the progesterone receptor (PR) signaling pathway (AID 1346795; active = well fitted inhibition curve with a large enough effect in the signal ratio in the repeat runs, not every such curve was filed as active; the % refers to the signal ratio)
Summary of the method: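 Fluorescence intensity measured 2 hr after adding beta-lactamase FRET substrate to PR-UAS-bla HEK293T cells that had been co-treated 16 hr with compound and 1 nM R5020 (final concentration) in 2% charcoal-stripped FBS.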

[13] = qHTS assay to identify small molecule antagonists of the progesterone receptor (PR) signaling pathway - cell viability counter screen (AID 1346798; active = well fitted curve in the direction sought with a large enough effect in the repeat runs; an effect the other way counts as inactive or inconclusive; also: series mostly up to about 92 µM; nearly all actives have a fitted effect of over 50% in size)
Summary of the method: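 CellTiter-Glo luminescence; PR-UAS-bla HEK293T, 3,000 cells/well; compound + R5020, 16 hr, 37C/5% CO2; 30 min RT before read.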

[14] = qHTS assay to identify small molecule antagonists of the TGF-beta/Smad signaling pathway - cell viability counter screen (AID 1346824; active = well fitted curve in the direction sought with a large enough effect in the repeat runs; an effect the other way counts as inactive or inconclusive; also: nearly all actives have a fitted effect of over 50% in size)
Summary of the method: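 SBE-bla HEK 293T cells, incubated overnight, then compound plus 0.25 ng/mL TGF-beta1 (stock added) for 5 hr at 37 C. Viability was read in the same wells by CellTiter-Glo luminescence after 30 min at room temperature.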

[15] = qHTS assay to identify small molecule agonists of the TGF-beta/Smad signaling pathway - cell viability counter screen (AID 1346829; active = well fitted curve in the direction sought with a large enough effect in the repeat runs; an effect the other way counts as inactive or inconclusive; also: top concentration of the series differs between compounds; nearly all actives have a fitted effect of over 45% in size)
Summary of the method: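 After overnight seating at 37 C and 5% CO2, reporter cells got compounds for 5 hr and FRET substrate for 2 hr; cell viability then came from CellTiter-Glo luminescence.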

[16] = qHTS assay to identify small molecule agonists of the TGF-beta/Smad signaling pathway (AID 1346859; active = well fitted activation curve with a large enough effect in the signal ratio in the repeat runs, not every such curve was filed as active; the % refers to the signal ratio; also: series mostly up to about 77 µM)
Summary of the method: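 After overnight seeding, SBE-bla HEK 293T cells are dosed with compounds in DMSO and kept 5 hr at 37 C, 5% CO2. LiveBLAzer-type FRET substrate is then applied for 2 hr at room temperature.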

[17] = qHTS assay to identify small molecule agonists of the progesterone receptor (PR) signaling pathway - cell viability counter screen (AID 1346799); also: nearly all actives have a fitted effect of over 45% in size
Summary of the method: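 In parallel with the beta-lactamase readout, cytotoxicity toward PR-UAS-bla HEK293T cells was measured by CellTiter-Glo luminescence following 16 hr compound incubation in 2% charcoal-stripped FBS medium.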

[18] = target: Thyrotropin-releasing hormone receptor (Homo sapiens) (UniProt P34981); assay: qHTS assay to identify small molecule antagonists of the thyrotropin-releasing hormone receptor (TRHR) signaling pathway (AID 1346877; active = well fitted inhibition curve with a large enough effect in the repeat runs, not every such curve was filed as active; also: series mostly up to about 51 µM)
Summary of the method: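 Overnight-plated (18 h, 37 °C) HEK293 cells expressing TRHR were dye-loaded 2 h, treated with compound, then stimulated with TRH at 1 nM final. Fluorescence intensity was captured every second for 3 min.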

[19] = target: Estrogen receptor beta (Homo sapiens) (UniProt Q92731); assay: qHTS assay to identify small molecule antagonists of the estrogen receptor beta (ER-beta) signaling pathway (AID 1259378; active = well fitted inhibition curve with a large enough effect in the signal ratio in the repeat runs, not every such curve was filed as active; the % refers to the signal ratio)
Summary of the method: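 ER-beta-UAS-bla HEK293T cells in 2% charcoal-stripped FBS medium treated with compound plus 1nM final 17-beta-estradiol for 16 hr at 37C. Beta-lactamase reporter read by FRET substrate fluorescence after 2 hours at room temperature.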

Measured: Potency

Sequence of Progesterone receptor (Homo sapiens) (P06401 whole entry, looked up): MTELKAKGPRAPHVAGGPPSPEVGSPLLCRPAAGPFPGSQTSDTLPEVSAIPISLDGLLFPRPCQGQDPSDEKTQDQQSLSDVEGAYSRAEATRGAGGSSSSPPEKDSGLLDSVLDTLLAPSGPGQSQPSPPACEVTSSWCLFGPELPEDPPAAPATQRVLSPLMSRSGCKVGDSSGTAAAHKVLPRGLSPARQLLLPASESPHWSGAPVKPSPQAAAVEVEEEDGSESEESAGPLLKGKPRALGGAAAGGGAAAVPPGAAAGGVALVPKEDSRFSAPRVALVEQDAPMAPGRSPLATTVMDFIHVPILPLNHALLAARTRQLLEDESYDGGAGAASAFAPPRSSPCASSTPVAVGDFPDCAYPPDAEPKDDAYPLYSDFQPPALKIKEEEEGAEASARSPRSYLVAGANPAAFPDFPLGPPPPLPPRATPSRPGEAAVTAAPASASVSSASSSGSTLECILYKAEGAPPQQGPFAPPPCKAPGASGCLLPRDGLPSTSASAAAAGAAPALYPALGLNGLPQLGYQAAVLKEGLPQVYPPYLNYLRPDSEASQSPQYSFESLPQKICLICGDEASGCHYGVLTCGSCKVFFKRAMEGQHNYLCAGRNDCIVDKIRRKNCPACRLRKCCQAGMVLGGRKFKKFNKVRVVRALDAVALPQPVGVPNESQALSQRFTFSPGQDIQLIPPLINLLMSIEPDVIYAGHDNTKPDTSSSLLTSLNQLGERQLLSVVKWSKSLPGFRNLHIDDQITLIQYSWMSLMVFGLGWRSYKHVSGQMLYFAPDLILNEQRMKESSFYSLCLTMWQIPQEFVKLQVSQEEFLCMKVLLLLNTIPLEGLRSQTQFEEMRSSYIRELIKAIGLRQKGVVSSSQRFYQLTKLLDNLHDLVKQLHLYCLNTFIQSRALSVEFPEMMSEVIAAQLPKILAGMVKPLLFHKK
Sequence of Thyrotropin-releasing hormone receptor (Homo sapiens) (P34981 whole entry, looked up): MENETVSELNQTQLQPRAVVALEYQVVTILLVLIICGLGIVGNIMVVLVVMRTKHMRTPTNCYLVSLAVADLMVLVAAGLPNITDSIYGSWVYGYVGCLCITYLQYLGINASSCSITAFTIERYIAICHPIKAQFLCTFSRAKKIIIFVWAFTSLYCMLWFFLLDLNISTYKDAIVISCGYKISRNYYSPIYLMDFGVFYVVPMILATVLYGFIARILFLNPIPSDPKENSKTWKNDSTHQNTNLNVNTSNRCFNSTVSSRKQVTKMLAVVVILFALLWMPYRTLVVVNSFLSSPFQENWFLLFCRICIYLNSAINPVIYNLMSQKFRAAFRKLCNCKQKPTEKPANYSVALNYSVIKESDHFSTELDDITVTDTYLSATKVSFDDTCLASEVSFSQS
Sequence of Estrogen receptor beta (Homo sapiens) (Q92731 whole entry, looked up): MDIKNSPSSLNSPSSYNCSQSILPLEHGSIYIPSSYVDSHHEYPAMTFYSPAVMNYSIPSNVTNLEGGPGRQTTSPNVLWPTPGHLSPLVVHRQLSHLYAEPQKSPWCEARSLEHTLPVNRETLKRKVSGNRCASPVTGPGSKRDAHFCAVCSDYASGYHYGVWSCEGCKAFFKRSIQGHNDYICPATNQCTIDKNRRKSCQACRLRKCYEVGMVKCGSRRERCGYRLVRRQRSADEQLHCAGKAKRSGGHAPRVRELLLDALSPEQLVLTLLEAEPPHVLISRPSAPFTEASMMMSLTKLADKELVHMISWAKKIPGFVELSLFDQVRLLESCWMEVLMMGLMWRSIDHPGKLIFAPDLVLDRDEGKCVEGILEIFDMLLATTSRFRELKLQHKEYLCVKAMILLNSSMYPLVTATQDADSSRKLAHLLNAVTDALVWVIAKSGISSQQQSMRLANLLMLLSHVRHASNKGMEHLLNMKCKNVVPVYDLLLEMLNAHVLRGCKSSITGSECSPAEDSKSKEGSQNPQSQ
Sequence of Estrogen receptor (Homo sapiens) (P03372 whole entry, looked up): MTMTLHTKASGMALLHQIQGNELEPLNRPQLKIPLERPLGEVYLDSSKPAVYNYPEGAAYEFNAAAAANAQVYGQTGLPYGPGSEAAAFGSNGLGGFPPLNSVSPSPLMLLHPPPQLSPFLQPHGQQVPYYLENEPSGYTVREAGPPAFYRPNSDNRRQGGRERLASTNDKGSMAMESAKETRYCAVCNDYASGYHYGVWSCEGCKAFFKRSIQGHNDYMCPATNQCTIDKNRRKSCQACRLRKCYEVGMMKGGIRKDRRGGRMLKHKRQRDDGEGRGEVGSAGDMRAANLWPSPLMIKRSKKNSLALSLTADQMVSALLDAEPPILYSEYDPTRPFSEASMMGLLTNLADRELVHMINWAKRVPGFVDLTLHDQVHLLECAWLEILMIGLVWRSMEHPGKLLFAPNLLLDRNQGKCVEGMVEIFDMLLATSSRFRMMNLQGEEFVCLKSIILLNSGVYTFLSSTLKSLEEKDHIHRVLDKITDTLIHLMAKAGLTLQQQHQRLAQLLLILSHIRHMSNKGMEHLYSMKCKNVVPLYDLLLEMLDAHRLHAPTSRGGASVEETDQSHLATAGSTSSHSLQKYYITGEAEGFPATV
Sequence of Thyrotropin receptor (Homo sapiens) (P16473 whole entry, looked up): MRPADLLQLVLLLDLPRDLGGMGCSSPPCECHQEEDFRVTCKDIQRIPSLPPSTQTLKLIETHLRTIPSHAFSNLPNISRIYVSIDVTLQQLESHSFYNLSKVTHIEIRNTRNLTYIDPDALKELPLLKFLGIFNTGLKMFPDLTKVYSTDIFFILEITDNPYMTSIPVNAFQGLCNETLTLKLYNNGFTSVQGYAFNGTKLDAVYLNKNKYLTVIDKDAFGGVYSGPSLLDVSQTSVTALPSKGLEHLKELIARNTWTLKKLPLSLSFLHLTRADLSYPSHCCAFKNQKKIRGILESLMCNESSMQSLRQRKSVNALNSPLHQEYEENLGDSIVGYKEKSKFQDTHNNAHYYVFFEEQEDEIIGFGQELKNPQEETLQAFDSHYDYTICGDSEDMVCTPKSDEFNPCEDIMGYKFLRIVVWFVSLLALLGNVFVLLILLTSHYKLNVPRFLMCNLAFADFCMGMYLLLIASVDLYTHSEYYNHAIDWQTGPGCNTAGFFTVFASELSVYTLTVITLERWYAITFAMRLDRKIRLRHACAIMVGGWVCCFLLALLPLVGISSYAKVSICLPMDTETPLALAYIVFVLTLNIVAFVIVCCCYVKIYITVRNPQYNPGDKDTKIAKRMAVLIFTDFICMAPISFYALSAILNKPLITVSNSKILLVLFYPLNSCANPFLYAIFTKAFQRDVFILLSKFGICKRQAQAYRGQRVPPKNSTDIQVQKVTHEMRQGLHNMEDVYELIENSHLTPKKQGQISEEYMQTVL

OCc1ccccn1
not listed: [17] | [18] | [19]
inactive: all other assays above

CCO[Si](C)(OCC)OCC
not listed: [19]
inactive: all other assays above

Nc1nc(F)nc2c1ncn2[C@@H]1O[C@H](CO)[C@@H](O)[C@@H]1O
not listed: [6] | [17] | [18]
inactive: all other assays above

CCN(CC)S(=O)(=O)c1ccc(C(=O)O)cc1
not listed: [19]
inactive: all other assays above

COC(=O)[C@H]1[C@H]2C[C@@H]3c4[nH]c5cc(OC)ccc5c4CCN3C[C@H]2C[C@@H](OC(=O)COc2ccc(OC)cc2)[C@@H]1OC
not listed: [5] | [6] | [16] | [19]
inactive: all other assays above

CC(C)COC(=O)C(C)C
not listed: [11] | [12] | [17] | [19]
inactive: all other assays above

CCC(=O)Nc1cccc(N)c1
not listed: [6] | [15] | [18]
inactive: all other assays above

CCC(C)OC(=O)N1CCCCC1CCO (centres undefined)
not listed: [6] | [7] | [18] | [19]
inactive: all other assays above
